From PubChem
An excerpt weighted towards active compounds, which were near 2.5% of everything screened.
NTMT1 inhibitor – Primary qHTS for Inhibitors of N-terminal methyltransferase 1 (NTMT1): MTaseGlo Assay; N-terminal Xaa-Pro-Lys N-methyltransferase 1 (Homo sapiens), Q9BV86; NTMT1 MTase-Glo SAH luminescence, purified enzyme; Potency, µM (doses to about 114 µM), without a hit: at the top dose activity change, negative = inhibition, most hits filed as inhibitors; hit rate 2.5% among 59,000;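 also: potency is read from the fitted curve at half-maximal effect; plate controls were DMSO vehicle for no effect and no enzyme for full effect; nearly all actives have a fitted effect of over 65% in size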
Target sequence (Q9BV86 whole entry, looked up): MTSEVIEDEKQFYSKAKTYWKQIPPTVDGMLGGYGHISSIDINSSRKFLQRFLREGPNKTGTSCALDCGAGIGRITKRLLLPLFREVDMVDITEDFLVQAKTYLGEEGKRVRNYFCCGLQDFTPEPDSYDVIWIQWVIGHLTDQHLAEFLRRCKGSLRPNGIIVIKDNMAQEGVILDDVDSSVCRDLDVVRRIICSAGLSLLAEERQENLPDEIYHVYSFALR
GALK inh – qHTS Assay for Inhibitors of Human Galactokinase (GALK): NCGC Sytravon Library Screen; P51570; recombinant GALK, Kinase-Glo ATP luminescence, 1 h; Potency, µM (top dose mostly 57.5 µM), inactives show at the top dose activity, negative = inhibition, hits mostly inhibitors; 44,000 tested, under 10 active; AID 1347072, 2019;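 also: plate controls were full GALK reaction for no effect and reaction lacking GALK for full effect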
Target sequence (P51570 whole entry, looked up): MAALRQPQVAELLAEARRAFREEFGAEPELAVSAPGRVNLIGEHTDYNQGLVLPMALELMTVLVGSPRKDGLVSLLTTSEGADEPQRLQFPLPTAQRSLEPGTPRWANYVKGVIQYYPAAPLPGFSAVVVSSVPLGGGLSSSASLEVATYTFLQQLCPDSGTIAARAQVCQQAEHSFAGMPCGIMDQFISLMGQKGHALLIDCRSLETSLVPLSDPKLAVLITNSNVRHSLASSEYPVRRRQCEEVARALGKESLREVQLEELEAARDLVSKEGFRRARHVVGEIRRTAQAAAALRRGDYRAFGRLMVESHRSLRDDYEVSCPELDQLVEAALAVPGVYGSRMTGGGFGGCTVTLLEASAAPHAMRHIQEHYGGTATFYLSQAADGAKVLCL
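Compounds were pinned into ATP buffer, then GALK-galactose mix was added (final 5 nM enzyme, 35 uM ATP, 100 uM galactose, pH 8.0). After 1 h at room temperature, Kinase-Glo Plus was added and luminescence read.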
HTT-AS act – Primary qHTS for Identification of Small Molecule Activators of Huntingtin-Antisense Promoter Activity. hit rate 0.24% among 48,000. Potency, µM (top dose mostly 57.5 µM), for inactives: at the top dose activity change, positive = activation, most hits filed as activators. HEK293 HTT-AS promoter firefly luciferase reporter, 24 h; response scale: percent change from vehicle, -100% = no light; also: potency is read from the fitted curve at half-maximal effect; nearly all actives have a fitted effect of over 55% in size
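HEK293 luciferase promoter-reporter cells (2,500/well) plated 24 h, then compounds added at up to 57.5 uM final for 24 h at 37 °C. Firefly luminescence by Dual-Glo, normalized to vehicle (0%) and zero RLU (-100%).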
SKOV3 invasion – Primary qHTS assay for Inhibitors of ovarian cancer metastasis using an organotypic tumor microenvironment (TME) model. Potency, µM (highest dose often 45.8 µM), for the others: top-dose activity change, negative = inhibition, hits mostly inhibitors. hit rate 0.1% among 46,000. SKOV3ip1-GFP adhesion/invasion on 3D omental model, fluorescence. AID 1963576, 2024;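 also: potency is read from the fitted curve at half-maximal effect; plate controls were DMSO wells for no effect and tomatine positive control wells for full effect; nearly all actives have a fitted effect of over 65% in size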
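Primary human omental fibroblast/mesothelial 3D culture pre-formed 48 h. SKOV3ip1-GFP cells added with compounds (0.36-46 umol/L), incubated 2 h RT/16 h 37 C, fixed; GFP cells quantified at 488/509 nm.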
TSG101-PTAP inh – qHTS Validation Assay for Inhibitors of HIV-1 Budding by Blocking the Interaction of PTAP/TSG101: Sytravon Library Screen. Fluorescence polarization, FITC-PTAP peptide/Tsg101, 20 min. Potency, µM (top dose mostly 115 µM), hits mostly inhibitors. 44,000 tested, under 10 active. Tumor susceptibility gene 101 protein (Homo sapiens), Q99816; also: potency is read from the fitted curve at half-maximal effect; 0% is about no effect
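Fluorescence polarization binding of Tsg101 binding domain (10 uM final) to FITC-labeled PTAP-motif peptide (50 nM final) in HEPES pH 7.5/NaCl/Tween 20/EDTA/TCEP buffer; 20 min at r.t. Actives by curve class, <25 µM, efficacy <60% inhibition.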
HTT promoter inh – Primary qHTS for Identification of Small Molecule Inhibitors of Huntingtin Promoter Activity; HEK293 HTT promoter firefly luciferase reporter, 24 h; Potency, µM (doses to about 57.5 µM), for inactives: at the top dose activity change, negative = inhibition, most hits filed as inhibitors; hit rate 0.93% among 48,000; also: potency is read from the fitted curve at half-maximal effect; nearly all actives have a fitted effect of over 50% in size
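Luminescence was read after Dual-Glo reagent and a 10 min room-temperature incubation. Values were normalized to vehicle (0% activity) and zero RLU (-100% activity). Reporter HEK293 cells had been exposed to compounds (up to 57.5 uM final) for 24 h.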
Active calls of the source: *; ! = repeats disagree; [ ] = another dose, or the depositor's remark. Calls follow the shape of the dose curve; as a rule, active = well fitted curve in the direction sought with a large enough effect; inconclusive = small, poorly fitted or top-dose-only effect, or another doubt; inactive = no such curve, though single readings can be large; an effect the other way counts as inactive or inconclusive.

For CCCCNC(=O)c1cc2n(n1)CCCN(Cc1ccc(C)cc1)C2=O the results were NTMT1 inhibitor 13%, GALK inh -1%, HTT-AS act 11%, SKOV3 invasion 21%, TSG101-PTAP inh inactive and HTT promoter inh -10%.
`COc1cccc(CSc2nc3n(n2)C(c2ccc(C(=O)O)cc2)C(C(=O)Nc2ccccc2)=C(C)N3)c1` (configuration not stated) gave NTMT1 inhibitor 45µM*, GALK inh -1%, HTT-AS act 6%, SKOV3 invasion inactive, TSG101-PTAP inh inactive and HTT promoter inh 13%.
`CC(=O)N1c2ccc(S(=O)(=O)N3CCN(c4cccc(Cl)c4)CC3)cc2CC1C` (configuration not stated) gave NTMT1 inhibitor -16%, GALK inh 0%, HTT-AS act -20%, SKOV3 invasion -4%, TSG101-PTAP inh inactive and HTT promoter inh 8%.
`Cc1c[nH]c2nc(Nc3ccc(N4CCN(C)CC4)c(F)c3)nc(-c3cccc(CC#N)c3)c12` gave NTMT1 inhibitor 25µM*.
COc1ccc(/C=C(\C#N)c2nc3ccccc3n2C)c(OC)c1 was read as NTMT1 inhibitor inconclusive, GALK inh -3%, HTT-AS act 3.5µM*, SKOV3 invasion 13%, TSG101-PTAP inh inactive and HTT promoter inh 66%.
For COc1cccc(-n2c(-c3ccco3)nc3c(cnn3-c3ccc(Cl)cc3)c2=O)c1 the results were NTMT1 inhibitor 5%, GALK inh 9%, HTT-AS act -32%, SKOV3 invasion 15%, TSG101-PTAP inh inactive and HTT promoter inh inconclusive.
Screening CSc1ccc(C(=O)/C=C/c2cc(C)c(OC(C)(C)C(=O)O)c(C)c2)cc1 returned NTMT1 inhibitor 7%[228 µM].
Screening O=C(NCc1cccs1)c1cc2nc(-c3ccco3)cc(C(F)(F)Cl)n2n1 returned NTMT1 inhibitor 2%[57.5 µM].
`Cc1ccc(S(=O)(=O)Nc2cnccc2C(=O)Nc2nc(-c3ccc(Oc4ccccc4)cc3)cs2)cc1` gave NTMT1 inhibitor 45µM*.
COc1cc(O)c(C(CC(=O)N2CCCC(c3ccccc3)C2)c2ccc3c(c2)OCO3)c(OC)c1 (configuration not stated) was read as NTMT1 inhibitor 4%[228 µM].
For CC(C)c1ccc(CNC(=O)c2ccc(N3CCCC3)c(NC(=O)NCc3ccccc3)c2)cc1 the results were NTMT1 inhibitor -5%, GALK inh -1%, HTT-AS act -19%, SKOV3 invasion 3%, TSG101-PTAP inh inactive and HTT promoter inh 25µM*.
Screening Cn1cc(/C=C2\C(=O)Nc3cccnc32)c2ccccc21 returned NTMT1 inhibitor 45µM*.
Screening O=[S+]([O-])(Nc1ccc(C2CCNCC2)cc1)c1ccc(NCc2ccc(Br)cc2O)cc1 returned NTMT1 inhibitor 50µM*.
`COc1cc(NS(=O)(=O)c2ccc3c(c2)CC(C)N3C(=O)C2CCC2)cc(OC)c1OC` (configuration not stated) gave GALK inh 2% and TSG101-PTAP inh inactive.
Screening CCCc1ncc(C[n+]2ccccc2C)c(N)n1 returned NTMT1 inhibitor 35µM*, HTT-AS act -7% and HTT promoter inh 8%.
Screening C=CC(C)(O)CC[C@@H]1[C@@]2(C)CCCC(C)(C)C2CC[C@@]1(C)O (some centres not stated) returned NTMT1 inhibitor 7%[57.5 µM].
For CS(=O)(=O)c1ccc(-c2cnc(NCc3ccco3)n3cnnc23)cc1 the results were NTMT1 inhibitor -9%.
`CC(=O)SCC(=O)c1ccc(NS(=O)(=O)c2ccc(OCCCN(C)C)cc2)nc1` gave NTMT1 inhibitor 1%[57.5 µM].
`COc1cc(OC)c(/C=C/S(=O)(=O)Cc2ccc(OC)c(OP(=O)(O)O)c2)c(OC)c1` gave NTMT1 inhibitor 5%.
Screening COC(=O)c1cc2sccc2n1CC(=O)Nc1cc(Cl)ccc1OC returned NTMT1 inhibitor 19%, GALK inh 2%, HTT-AS act -85%, SKOV3 invasion -2%, TSG101-PTAP inh inactive and HTT promoter inh 28µM*.
For CN1CCC[C@@H]1c1cccnc1 the results were NTMT1 inhibitor 16µM*, HTT-AS act -17% and HTT promoter inh 2%.
Screening CCOc1ccc(CCNC(=O)CCc2c(C)nc3c(c(C)nn3-c3ccccc3)c2C)cc1OCC returned NTMT1 inhibitor 89µM*, GALK inh 8%, HTT-AS act -36%, SKOV3 invasion inactive, TSG101-PTAP inh inactive and HTT promoter inh -22%.
Screening CCc1ccc(CN(Cc2cn[nH]c2-c2ccc(OC)cc2)C(=O)Nc2ccc(Br)cc2)cc1 returned NTMT1 inhibitor 3%, GALK inh 0%, HTT-AS act -58%, SKOV3 invasion 4%, TSG101-PTAP inh inactive and HTT promoter inh 14µM*.
`Cc1ccc(CCCO)c(NCc2ccc3nc(NCCCN4CCOCC4)n(Cc4nc(C)ccc4O)c3c2)c1` gave NTMT1 inhibitor 2%[57.5 µM].
